Screening data as filed in PubChem BioAssay.
An excerpt weighted towards active compounds, which were near 4.5% of everything screened.
aSyn UTR inh – 5' untranslated region of α-synuclein, MLPCN primary screen | inhibition, % (tested at 7.5 µM) | alpha-synuclein 5'UTR reporter, inhibitor activity | 300,000 tested, 0.82% active; in the data active means inhibition above about 60%; inconclusive means no clear call, values can overlap the other calls;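 further: H4 neuroglioblastoma cells stably carrying SNCA 5'UTR luciferase fusion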
CSC inhib – blocks cancer stem cells; AID 2717; inhibition, % at 7.5 µM; cancer stem cell-like cells viability, luminescence; 300,000 tested, 1.1% active; in the data active means inhibition above about 75%; inconclusive means no clear call, values can overlap the other calls; tested in HMLE shEcad cells
697 NFkB inh – inhibitors of the PMA/ionomycin-induced NF-kB reporter in 697 B cells. 330,000 tested, 0.33% active. inhibition, % at 4 µM. 697 B-cell NF-kB luciferase reporter, 16 h; in the data active means inhibition above about 35%
Gli-Sufu antag – blocks Gli-Sufu signaling in a luciferase reporter; 340,000 tested, 0.74% active; AID 588413; inhibition, % at 5 µM; Sufu-KO-LIGHT fibroblasts, Gli luciferase reporter luminescence;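 active means inhibition above about 55%, limit read from the data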
Mdm2-MdmX inh – inhibitors of human Mdm2/MdmX interaction | O15151+Q00987 | SaOS-2 split-luciferase Mdm2/MdmX complementation, luminescence | inhibition, % at 8 µM | 330,000 tested, 3% active;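 active means inhibition of at least 50% at 8 µM in the primary screen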
Jurkat NFkB inh – inhibitors of the PMA/ionomycin-induced NF-kB reporter in Jurkat cells; PMA/ionomycin-induced NF-kB luciferase reporter, luminescence; inhibition, % at 4 µM; 330,000 tested, 0.53% active; in the data active means inhibition above about 50%
Mdm2 MdmX conf – human Mdm2/MdmX binding inhibition, confirmed; luminescent assay; inhibition, % at 8 µM; 10,000 tested, 55% active; shares compounds with Mdm2-MdmX inh; in the data active means inhibition above about 40%
Full FLuc ctr – inhibits full-length luciferase, flagging false Mdm2/MdmX hits; shares compounds with Mdm2-MdmX inh; SaOS-2 full-length luciferase counterscreen, luminescence; inhibition, % at 8 µM; 6,200 tested, 77% active;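 active means mean inhibition at 8 µM reaching about 37%, which flags the compound as non-specific, limit read from the data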;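 further: p53-null SaOS-2 cells with luciferase driven by a doxycycline-inducible promoter; compound on cells about two nights before reading with doxycycline added after day one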
Large screens that a line does not name were inactive (follow-up assays come after a bar, where shown).

COc1ccc(CNCCC(c2ccc(OC(C)C)cc2)c2ccccc2OC)cc1 (centres undefined)	aSyn UTR inh 134, CSC inhib 103, Mdm2-MdmX inh 97 | Mdm2 MdmX conf 54 | Full FLuc ctr 68
COc1ccc(CCN2CCC(Nc3nc4ccccc4n3Cc3ccc(F)cc3)CC2)cc1	aSyn UTR inh 103, Mdm2-MdmX inh 99 | Mdm2 MdmX conf 91 | Full FLuc ctr 47
COc1cccc(/C=C/C(=O)OCC(=O)N2c3ccccc3NC(=O)C2(C)C)c1	none
O=C(COc1ccc(/C=N/NC(=O)c2cc3ccccc3o2)cc1Br)Nc1ccccc1	aSyn UTR inh 116.3, CSC inhib 99.2, Mdm2-MdmX inh 94.8 | Mdm2 MdmX conf inactive
CCn1cc(C(=O)NCCC(C)C)c(=O)c2cc(F)c(N3CCN(C(=O)c4ccco4)CC3)cc21	Mdm2-MdmX inh 54 | Mdm2 MdmX conf 42 | Full FLuc ctr 63
Cc1ccc2c(c1)c(-c1ccccc1)nc1nncn12	none
Cc1ccc2c(c1)C1CN(C)CCC1N2Sc1ccccc1[N+](=O)[O-] (centres undefined)	Mdm2-MdmX inh 61 | Mdm2 MdmX conf 40 | Full FLuc ctr 62
N#CCCCN1C(=O)C(=C(C#N)C#N)c2ccccc21	none
COc1ccc2c(-c3cnc(N4CCOCC4)nc3)c(-c3ccc(S(C)(=O)=O)cc3)sc2c1	Mdm2-MdmX inh 68 (no result: aSyn UTR inh) | Mdm2 MdmX conf inactive
Cc1c(C(=O)N2CCN(c3ccc(F)cc3)CC2)sc2ncnc(N3CCN(c4ccccn4)CC3)c12	Mdm2-MdmX inh 53 | Mdm2 MdmX conf inactive | Full FLuc ctr 61
CCOc1ccc(N(Cc2ccc(OC)cc2)C(=O)c2ccco2)cc1	none
Cc1onc(-c2ccccc2Cl)c1C(=O)NCc1cccnc1	none
O=C(/C=C/c1ccc(O)c([N+](=O)[O-])c1)c1ccc2ccccc2c1	none
O=C1N(c2ccccc2C(F)(F)F)OC1(Cc1ccccc1)c1ccccc1 (centres undefined)	Mdm2-MdmX inh 92 (no result: aSyn UTR inh) | Mdm2 MdmX conf 67 | Full FLuc ctr 52
CCN(CC(=O)Nc1cccc(S(=O)(=O)N2CCOCC2)c1)Cc1ccccc1	none
O=c1c2ccccc2c(C=Nc2ccccc2O)c(O)n1-c1nccs1	none
CC(=O)NC(CCS(C)(=O)=O)C(=O)Nc1cc(Cl)ccc1Cl (centres undefined)	none
CSc1cccc(NC(=O)CCS(=O)(=O)c2cccc3nonc23)c1	none
Cn1c(=NC(=O)c2ccccc2[N+](=O)[O-])sc2cccc(F)c21	none
O=C(CCCN1C(=O)/C(=C/c2ccccc2)SC1=S)Nc1ccccc1O	Mdm2-MdmX inh 95.5 | Mdm2 MdmX conf 87.7 | Full FLuc ctr inactive
COc1ccc(-c2cc3c(=O)n(CC(=O)NCc4cccnc4)ncn3n2)cc1	none
CCSc1nc2ccccc2n1C(=O)/C=C/c1ccc(OC)c(OC)c1	Mdm2-MdmX inh 100 | Mdm2 MdmX conf 99 | Full FLuc ctr 54
N/C(=N/OC(=O)c1cccc([N+](=O)[O-])c1)c1cccc([N+](=O)[O-])c1	none
COc1ccc(OCC(=O)OCC(=O)NC2CC2)cc1	none (no result: aSyn UTR inh)
COc1ccc(-c2cc(C(F)(F)F)c(C#N)c(SCC(=O)Nc3nc(C)co3)n2)cc1	Mdm2-MdmX inh 61.6 (no result: CSC inhib) | Mdm2 MdmX conf inactive
CCC(=O)N/C(N)=N/c1nc(C)c2cc(OC)ccc2n1	Mdm2-MdmX inh 62.3 | Mdm2 MdmX conf 41.0 | Full FLuc ctr 60.6
CCCCN(CCCC)c1nc(-c2ccncc2)nc2ccccc12	CSC inhib 101, Mdm2-MdmX inh 56 | Mdm2 MdmX conf inactive
CCCCC(=O)NCCc1cc2c(OC)ccc(OC)c2[nH]c1=O	none
Cc1ccc(CN(C)C(=O)c2ccc3c(c2)NC(=O)CS3)o1	none
CCOC(=O)c1c(-c2ccc(C)o2)csc1NC(=S)NC(=O)N(C)C	none
O=C(CCl)N(c1ccccc1)c1ccccc1	none (no result: CSC inhib, 697 NFkB inh, Mdm2-MdmX inh, Jurkat NFkB inh)
COc1ccc(C(=O)NC2CCCc3c2cnn3-c2cc(F)cc(F)c2)c(OC)c1OC (centres undefined)	Mdm2-MdmX inh 53 | Mdm2 MdmX conf 47 | Full FLuc ctr 57
COc1ccc(NC(=O)CSc2nc3ccc(Nc4nc(N5CCOCC5)nc(N5CCOCC5)n4)cc3s2)cc1	Mdm2-MdmX inh 85 | Mdm2 MdmX conf 49 | Full FLuc ctr 37
CCN(CC)C(=O)c1cccc(NC(=O)C2CCN(C(=O)c3cccs3)CC2)c1	none (no result: aSyn UTR inh)
Cc1cccc(OCCCC(=O)NNC(=O)c2ccccn2)c1	Mdm2-MdmX inh 64.2 (no result: aSyn UTR inh, CSC inhib) | Mdm2 MdmX conf 51.6 | Full FLuc ctr 40.6
O=C(NC(=S)Nc1cc(C(F)(F)F)ccc1N1CCOCC1)c1sc2ccccc2c1Cl	Mdm2-MdmX inh 50 | Mdm2 MdmX conf inactive
Cc1cc(=O)[nH]c(N=N/C(=N/Nc2ccc(O)cc2)c2ccccc2)n1	none
COC(=O)C1=C(C)NC(C)=C(C(=O)OCC2CCCO2)C1c1cccc(Br)c1 (centres undefined)	none
CC(=O)O[C@]1(C(C)=O)CC[C@H]2[C@@H]3C[C@H](C)C4=CC(=O)CC[C@]4(C)[C@H]3CC[C@@]21C	none
CC(=O)c1ccc(OC(=O)CCc2nc3ccccc3s2)cc1	none
CN(C(=O)COC(=O)c1ccc2c(c1)OCO2)C1CCS(=O)(=O)C1 (centres undefined)	none
COc1ccc(C2c3ccc(O)cc3Oc3ncn(Cc4ccco4)c(=N)c32)cc1 (centres undefined)	none
COc1cc(OC)c2c(-c3ccccc3)cc(=O)oc2c1C(CCN1CCCC1)c1ccc2c(c1)OCO2 (centres undefined)	Mdm2-MdmX inh 81.2 | Mdm2 MdmX conf inactive
Clc1ncnc2scc(C3COc4ccccc4O3)c12 (centres undefined)	Mdm2-MdmX inh 51.8 | Mdm2 MdmX conf inactive
CCOc1cccc(C(=O)Nc2cccc(-c3nnc(-c4ccc(C)cc4)o3)c2)c1	Mdm2-MdmX inh 84 | Mdm2 MdmX conf inactive
C[C@]12c3[nH]c4ccccc4c3CCN1C(=O)C(CC(=O)NCCN1CCOCC1)C[C@@H]2C(=O)N1CCOCC1 (some centres undefined)	none (no result: aSyn UTR inh)
COCCCNC(=O)c1ccc2c(=O)n(CC3CCCO3)c(=S)[nH]c2c1 (centres undefined)	none
c1ccc2c(c1)OCC(c1csc3ncnc(N4CCCCC4)c13)O2 (centres undefined)	Mdm2-MdmX inh 64.5 | Mdm2 MdmX conf inactive
CCOCc1c(C(=O)NC2=Nc3ccccc3NC(CC)=C2C(=O)OCC)oc2ccccc12	Mdm2-MdmX inh 68.9 | Mdm2 MdmX conf 73.0 | Full FLuc ctr 64.8
Cc1ccc(-c2nnn3c2nc(NC(C)C)c2ccccc23)cc1	none
COC(=O)C1=C(C(=O)OC)[C@@H]2Nc3ccccc3[C@@]23C[C@@H](C(=O)OC)N(C(C)=O)C3=N1	none
